PubChem BioAssay (NCATS)
A number with no mark means an inactive call. Inconclusive results are not listed. Entries that show only a call come without a potency. Activity calls are given as the source filed them. Unless noted, calls follow the shape of the dose curve; as a rule, active = well fitted curve in the direction sought with a large enough effect; inconclusive = small, poorly fitted or top-dose-only effect, or another doubt; inactive = no such curve, though single readings can be large; an effect the other way counts as inactive or inconclusive.

Key:
[1] = target: Cytochrome P450 1A2 (Homo sapiens) (UniProt P05177); test: p450-cyp1a2 (AID 410; calls by dose curve)
In short: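 20nM CYP1A2 with 100uM Luciferin-ME (at Km) in 100mM KPO4; compound preincubated 10 min, NADPH regeneration added, 60 min at room temperature. Luciferin quantified by luminescence after detection reagent; normalized to 57 uM furafylline.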

[2] = target: Glucocorticoid receptor (Homo sapiens) (UniProt P04150); test: GR-GFP Redistribution (AID 450;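 active = compounds whose dose series gives a full or clear partial fitted curve of increased nuclear translocation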; also: potency is read from the fitted curve at half-maximal effect); settings: U2OS GR-GFP nuclear translocation, laser cytometry, 2 h
Glucocorticoid receptor (Homo sapiens), sequence (P04150 whole entry, looked up, the tested form may be a part): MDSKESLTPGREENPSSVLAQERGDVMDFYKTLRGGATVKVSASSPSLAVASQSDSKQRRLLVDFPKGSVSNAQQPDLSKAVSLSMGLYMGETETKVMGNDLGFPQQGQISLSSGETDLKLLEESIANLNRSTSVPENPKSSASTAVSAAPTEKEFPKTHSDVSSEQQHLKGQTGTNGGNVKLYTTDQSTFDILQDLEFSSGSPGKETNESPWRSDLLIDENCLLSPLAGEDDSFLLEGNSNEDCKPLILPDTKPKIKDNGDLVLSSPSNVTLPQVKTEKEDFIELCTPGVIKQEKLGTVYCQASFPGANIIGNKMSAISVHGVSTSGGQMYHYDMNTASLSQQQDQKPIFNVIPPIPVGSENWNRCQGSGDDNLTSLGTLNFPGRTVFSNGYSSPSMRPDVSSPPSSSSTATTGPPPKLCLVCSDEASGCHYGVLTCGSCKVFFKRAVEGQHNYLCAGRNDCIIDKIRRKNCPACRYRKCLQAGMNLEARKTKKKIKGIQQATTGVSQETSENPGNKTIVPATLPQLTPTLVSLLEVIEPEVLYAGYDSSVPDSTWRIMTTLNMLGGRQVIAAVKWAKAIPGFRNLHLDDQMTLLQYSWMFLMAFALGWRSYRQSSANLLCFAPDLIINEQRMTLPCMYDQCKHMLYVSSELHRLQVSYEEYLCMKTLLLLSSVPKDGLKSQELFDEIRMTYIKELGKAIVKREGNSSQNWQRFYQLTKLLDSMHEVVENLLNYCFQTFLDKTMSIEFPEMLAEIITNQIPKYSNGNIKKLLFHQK

[3] = target: Glucocorticoid receptor (Homo sapiens) (UniProt P04150); test: GR-EFC Redistribution (AID 451; calls by dose curve; also: potency is read from the fitted curve at half-maximal effect); settings: CHO-K1 GR-EFC translocation, beta-gal luminescence, 2 h
In short: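 CHO-K1 cells expressing nuclear EA and GR-ED fragments of b-gal; compounds titrated up to 46 uM final, 2 h at 37 C. GR nuclear translocation read as complemented b-gal luminescence after 1 h RT detection.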

[4] = target: 3',5'-cyclic-AMP phosphodiesterase 4B (Homo sapiens) (UniProt Q07343); test: qHTS Assay for Inhibitors of PDE-IV (AID 607; active = well fitted activation curve with a large enough effect in the main read-out, with a control signal flat, not every such curve was filed as active)
3',5'-cyclic-AMP phosphodiesterase 4B (Homo sapiens), sequence (Q07343 whole entry, looked up): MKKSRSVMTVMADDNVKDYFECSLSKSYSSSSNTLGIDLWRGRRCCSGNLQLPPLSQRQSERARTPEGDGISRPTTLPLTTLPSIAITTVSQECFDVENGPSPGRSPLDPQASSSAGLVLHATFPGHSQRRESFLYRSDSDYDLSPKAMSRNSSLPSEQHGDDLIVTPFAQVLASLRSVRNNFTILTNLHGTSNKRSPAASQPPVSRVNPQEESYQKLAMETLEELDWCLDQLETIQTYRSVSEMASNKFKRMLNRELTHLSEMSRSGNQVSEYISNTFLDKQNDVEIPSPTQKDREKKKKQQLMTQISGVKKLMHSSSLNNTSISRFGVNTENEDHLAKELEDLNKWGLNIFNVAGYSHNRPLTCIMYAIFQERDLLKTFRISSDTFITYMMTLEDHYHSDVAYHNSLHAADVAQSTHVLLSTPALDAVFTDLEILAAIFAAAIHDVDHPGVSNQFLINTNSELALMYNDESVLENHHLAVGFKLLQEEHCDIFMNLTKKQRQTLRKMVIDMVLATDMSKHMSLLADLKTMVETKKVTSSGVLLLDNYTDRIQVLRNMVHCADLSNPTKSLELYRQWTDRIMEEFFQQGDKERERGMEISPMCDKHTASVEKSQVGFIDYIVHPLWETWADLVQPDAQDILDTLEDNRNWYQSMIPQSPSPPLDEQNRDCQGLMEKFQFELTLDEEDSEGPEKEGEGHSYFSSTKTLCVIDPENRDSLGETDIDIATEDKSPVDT
In short: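 Live HEK293 cells with a modified cyclic nucleotide-gated (CNG) channel report intracellular cAMP via membrane-potential dye fluorescence (ex 535/em 590 nm). Endogenous PDE-IV was targeted. Compounds were tested at up to 22.9 uM final; RO 20-1724 100 uM served as control.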

[5] = target: Cytochrome P450 3A4 (Homo sapiens) (UniProt P08684); test: qHTS Assay for Activators of Cytochrome P450 3A4 (AID 885); also: nearly all actives have a fitted effect of over 65% in size
In short: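 Quantitative HTS format: compounds preincubated with 20nM human CYP3A4 and Luciferin-PPXE substrate at KM, reaction started by NADPH regeneration, stopped after 60 min, luciferase luminescence read 20 min later.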

[6] = target: Ubiquitin carboxyl-terminal hydrolase 1 (Homo sapiens) (UniProt O94782); test: Inhibitors of USP1/UAF1: Pilot qHTS (AID 504865); also: potency is read from the fitted curve at half-maximal effect; nearly all actives have a fitted effect of over 35% in size
In short: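 Enzyme-free wells gave the negative control, while test wells held 1nM USP1/UAF1 preincubated with compound for 15 min at room temperature. Ub-Rho at 150nM final started the reaction, and fluorescence at 480/540 nm was recorded kinetically.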

[7] = target: DNA dC->dU-editing enzyme APOBEC-3G (Homo sapiens) (UniProt Q9HC16); test: qHTS for inhibitors of Vif-A3G interactions: Validation (AID 588379)
DNA dC->dU-editing enzyme APOBEC-3G (Homo sapiens), sequence (Q9HC16 whole entry, looked up): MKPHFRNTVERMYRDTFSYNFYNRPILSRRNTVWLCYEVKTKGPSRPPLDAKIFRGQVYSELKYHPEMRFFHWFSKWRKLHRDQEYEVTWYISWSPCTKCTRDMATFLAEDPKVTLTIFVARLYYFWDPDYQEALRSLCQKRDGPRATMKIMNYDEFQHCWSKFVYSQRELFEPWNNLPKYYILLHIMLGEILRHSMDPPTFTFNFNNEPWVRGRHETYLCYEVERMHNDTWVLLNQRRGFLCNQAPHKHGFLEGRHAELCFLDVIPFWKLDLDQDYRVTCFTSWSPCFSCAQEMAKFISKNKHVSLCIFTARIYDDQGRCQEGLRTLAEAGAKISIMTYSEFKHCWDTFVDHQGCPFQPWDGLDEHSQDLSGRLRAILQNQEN
In short: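 HeLa cells stably expressing Vif and A3G-eYFP, 700 cells/well, incubated overnight at 37 deg C, then exposed to compound overnight at 37 deg C. Inhibition of Vif-mediated degradation read as increased yellow fluorescence (Ex 488/Em 500-530) by laser-scanning cytometry.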

[8] = tested on: Zika virus NS2B-NS3 protease; test: Primary screen GU AMC qHTS for Zika virus inhibitors (AID 1347154); also: nearly all actives have a fitted effect of over 70% in size; also: potency is read from the fitted curve at half-maximal effect
In short: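 Unlinked Zika NS2B hydrophilic domain–NS3 protease complex at 25 nM in 10 mM Tris-HCl pH 8.0, 0.01% Tween 20, with an AMC peptide substrate. Fluorescence change (340/450 nm) over 15 min at room temperature, normalized to controls, fitted to 4-parameter Hill.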

[9] = AP1 Signaling Pathway (AID 357; active = well fitted curve in either direction with a large enough effect, not every such curve was filed as active;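 also: ME-180 reporter cells stimulated with EGF at its EC50 level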); settings: ME-180 AP-1-bla reporter, EGF-induced, beta-lactamase ratio, 5 h; at 38 µM (top of the series)
In short: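 Titration-series screen for positive or negative modulators of EC50 EGF-induced signaling in ME-180 cells carrying an AP-1-driven beta-lactamase reporter. After 5 hours at 37 degrees Celsius, CCF4 460nm/530nm emission ratio gave %Activity; AC50 values derived.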

[10] = NFAT Signaling Pathway (AID 444; active = well fitted curve in either direction with a large enough effect, not every such curve was filed as active;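 also: carbachol stimulus at about its EC50 of 1 µM final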); settings: Jurkat NFAT-bla M1, carbachol, beta-lactamase ratio, 5 h; at 38 µM (top of the series)
In short: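 Jurkat cells with NFAT-driven β-lactamase reporter and co-expressed M1 receptor, stimulated with carbachol (final 1 uM, ~EC50), compound titration, 5 h at 37 °C. CCF4 loaded 1 h at RT; 460/530 nm ratio gave %activity and AC50.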

[11] = Stat Signaling Pathway (AID 446; active = well fitted curve in either direction with a large enough effect, not every such curve was filed as active;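 also: ME-180 cervical cancer cells given 40 pM IL-6 alongside compound; SIE-controlled beta-lactamase reporter measured as 460/530 nm FRET emission ratio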); settings: ME-180 SIE beta-lactamase reporter, IL-6 stimulated, 5 h; at 38 µM (top of the series)
In short: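 IL-6/STAT signaling read in ME-180 cells via an SIE beta-lactamase reporter. Stimulus was 40 pM IL-6 (its AC50) for 5 hrs, so both activation and inhibition register.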

[12] = target: Mitogen-activated protein kinase 10 (Mus musculus) (UniProt Q61831); test: JNK3 AlphaScreen Assay (AID 530; active = well fitted curve in either direction with a large enough effect, not every such curve was filed as active;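 also: kinase came from lysate of stimulated human HepG2 cells; signal reports phosphorylation of biotinylated GST-cJun 1-79 at Ser73 with 10 µM ATP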)
In short: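 Pre-activated (IL-1β/TNFα) JNK3 in HepG2 lysates phosphorylates biotin-GST-cJun(1-79), 10 uM ATP; anti-phospho-cJun(Ser73) AlphaScreen read at room temperature, pH 7.6 Tris buffer. Compounds pre-incubated 15 min as titrations.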

[13] = target: Guanine nucleotide-binding protein G(i) subunit alpha-1 (Homo sapiens) (UniProt P63096); test: qHTS Assay for Inhibitors of RGS12 GoLoco Motif Activity (Green Fluorophore) (AID 879);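 also: negative values mean loss of peptide binding seen as reduced polarization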
Guanine nucleotide-binding protein G(i) subunit alpha-1 (Homo sapiens), sequence (P63096 whole entry, looked up): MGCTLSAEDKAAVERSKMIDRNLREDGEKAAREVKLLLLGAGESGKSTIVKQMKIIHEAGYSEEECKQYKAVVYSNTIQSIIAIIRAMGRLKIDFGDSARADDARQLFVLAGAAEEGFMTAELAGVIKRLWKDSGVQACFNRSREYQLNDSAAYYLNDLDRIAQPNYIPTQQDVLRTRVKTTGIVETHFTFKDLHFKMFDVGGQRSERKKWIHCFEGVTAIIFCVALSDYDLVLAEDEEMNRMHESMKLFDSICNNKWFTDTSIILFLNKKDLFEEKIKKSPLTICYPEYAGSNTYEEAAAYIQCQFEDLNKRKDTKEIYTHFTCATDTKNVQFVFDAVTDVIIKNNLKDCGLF
In short: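 Fluorescence polarization assay: 50 nM Gαi1 with 10 nM FITC-labeled RGS12 GoLoco peptide in 10 mM Tris pH 7.5, 150 mM NaCl, 0.1 mM GDP, 0.05% NP40, 10 min at room temperature with compound.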

[14] = target: Cytochrome P450 2C9 (Homo sapiens) (UniProt P11712); test: qHTS Assay for Inhibitors and Substrates of Cytochrome P450 2C9 (AID 883); also: nearly all actives have a fitted effect of over 60% in size
Cytochrome P450 2C9 (Homo sapiens), sequence (P11712 whole entry, looked up): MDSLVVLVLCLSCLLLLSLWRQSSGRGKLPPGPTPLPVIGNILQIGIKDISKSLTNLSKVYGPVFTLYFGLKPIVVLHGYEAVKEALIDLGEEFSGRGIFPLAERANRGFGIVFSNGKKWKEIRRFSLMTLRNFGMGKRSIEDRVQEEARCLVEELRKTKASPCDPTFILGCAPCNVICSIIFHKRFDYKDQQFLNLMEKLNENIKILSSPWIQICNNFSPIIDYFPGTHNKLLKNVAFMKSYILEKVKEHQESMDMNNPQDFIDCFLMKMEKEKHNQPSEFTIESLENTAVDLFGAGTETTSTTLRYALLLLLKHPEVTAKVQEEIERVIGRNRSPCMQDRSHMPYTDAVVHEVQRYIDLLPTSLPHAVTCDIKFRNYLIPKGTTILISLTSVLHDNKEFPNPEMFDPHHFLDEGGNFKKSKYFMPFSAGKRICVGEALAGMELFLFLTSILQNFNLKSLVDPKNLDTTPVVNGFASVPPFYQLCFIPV
In short: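 10nM CYP2C9 + 100uM Luciferin-H (=KM), 25mM KPO4; cpd 10 min 37C; NADPH regen, 60 min 37C; stop/detect with P450 Glo-Buffer 20 min; luminescence. Norm. to 57uM sulphaphenazole as full inhibition.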

[15] = target: Cytochrome P450 2D6 (Homo sapiens) (UniProt P10635); test: qHTS Assay for Inhibitors and Substrates of Cytochrome P450 2D6 (AID 891);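 also: luciferin methyl ether substrate demethylated by CYP2D6 with NADPH regeneration; nearly all actives have a fitted effect of over 60% in size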
Cytochrome P450 2D6 (Homo sapiens), sequence (P10635 whole entry, looked up): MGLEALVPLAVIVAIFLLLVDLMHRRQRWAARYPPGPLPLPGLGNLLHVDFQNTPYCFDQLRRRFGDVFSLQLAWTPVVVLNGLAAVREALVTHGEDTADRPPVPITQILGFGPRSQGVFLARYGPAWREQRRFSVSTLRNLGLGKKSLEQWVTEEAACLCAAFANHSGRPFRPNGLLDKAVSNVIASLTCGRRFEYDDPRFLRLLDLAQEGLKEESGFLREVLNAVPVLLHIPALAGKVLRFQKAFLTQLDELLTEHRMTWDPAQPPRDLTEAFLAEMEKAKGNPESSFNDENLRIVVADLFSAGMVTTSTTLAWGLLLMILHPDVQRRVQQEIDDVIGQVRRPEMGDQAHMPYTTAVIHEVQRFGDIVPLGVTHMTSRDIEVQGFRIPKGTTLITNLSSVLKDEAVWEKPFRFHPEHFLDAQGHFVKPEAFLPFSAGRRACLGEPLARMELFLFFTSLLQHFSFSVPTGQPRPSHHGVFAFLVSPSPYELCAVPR
In short: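 Human CYP2D6 (5 nM) with 30 uM Luciferin-ME EGE (at Km) in 100 mM KPO4, compound preincubated 10 min, then NADPH regeneration system for 60 min at room temperature. Luciferin read by luminescence; normalized to 1.43 uM quinidine.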

[16] = target: Cytochrome P450 2C19 (Homo sapiens) (UniProt P33261); test: qHTS Assay for Inhibitors and Substrates of Cytochrome P450 2C19 (AID 899); also: nearly all actives have a fitted effect of over 60% in size
In short: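 Luminescent read-out of luciferin formed from Luciferin-H EGE (10uM, equal to KM). Enzyme 5nM in 50mM KPO4; compound added, 10 min at 37C, then NADPH regenerating system for 60 min at 37C. Full inhibition defined by 57uM ketoconazole.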

[17] = qHTS Assay for Identification of Small Molecule Agonists for Thrombopoietin (TPO) Signaling Pathway (AID 917)
In short: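 IL-3-dependent murine pro-B Ba/F3 cells, stably transfected with human TPO receptor and GpIIb-promoter luciferase, are incubated 24 hrs at 37 C with test compound and 26 pM TPO; luciferase signal is read after 10 min at room temperature.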

[18] = target: Muscarinic acetylcholine receptor M1 (Rattus norvegicus) (UniProt P08482); test: qHTS Assay for Antagonists of Acetylcholine Muscarinic M1 Receptor: Measurement of IP-One Response (AID 944); also: nearly all actives have a fitted effect of over 75% in size
Muscarinic acetylcholine receptor M1 (Rattus norvegicus), sequence (P08482 whole entry, looked up): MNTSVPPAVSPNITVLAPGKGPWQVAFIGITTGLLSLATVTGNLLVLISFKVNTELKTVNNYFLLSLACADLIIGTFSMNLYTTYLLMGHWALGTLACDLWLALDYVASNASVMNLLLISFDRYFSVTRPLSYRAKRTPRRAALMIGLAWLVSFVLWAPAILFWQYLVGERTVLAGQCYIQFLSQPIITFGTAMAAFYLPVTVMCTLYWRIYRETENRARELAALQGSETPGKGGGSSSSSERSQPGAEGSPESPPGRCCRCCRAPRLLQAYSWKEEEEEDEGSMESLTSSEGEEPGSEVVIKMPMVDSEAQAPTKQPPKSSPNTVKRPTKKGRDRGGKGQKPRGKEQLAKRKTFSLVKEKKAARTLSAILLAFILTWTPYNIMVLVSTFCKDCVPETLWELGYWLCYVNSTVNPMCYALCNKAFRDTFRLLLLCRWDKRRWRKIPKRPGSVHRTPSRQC
In short: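 CHO cells stably expressing rat M1, pretreated 10 min with compound, then stimulated 30 min with carbachol at EC80 (200 nM) in LiCl-containing buffer pH 7.4; IP1 accumulation read by HTRF competition (665/620 nm).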

[19] = target: Pyruvate kinase (Leishmania mexicana) (UniProt Q27686); test: qHTS Validation Assay for Inhibitors of Leishmania Mexicana Pyruvate Kinase (AID 945)
In short: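 Mutant LmPYK (E451W), 0.2 nM, plus 0.5 mM PEP and 0.1 mM ADP in 50 mM imidazole pH 7.2 containing 0.01% Tween 20 and 0.05% BSA. Incubated 1 h at room temperature; luminescence via PKLight, normalized to DMSO.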

[20] = target: Pyruvate kinase PKM (Homo sapiens) (UniProt P14618); test: qHTS Assay for Activators of Human Muscle Pyruvate Kinase (AID 954; active = well fitted curve in the direction sought with a large enough effect, not every such curve was filed as active)
In short: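 Enzyme was run at intermediate activity so both inhibitors and activators could be detected. ATP formed from ADP and PEP by 0.1 nM human PKM2 during a 1 h room-temperature incubation was quantified by coupled luciferase luminescence.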

[21] = target: alpha-glucosidase (Oryza sativa, rice) (UniProt Q653V4); test: Counterscreen for Glucocerebrosidase Inhibitors: qHTS Assay for Rice alpha-Glucosidase at pH 5.0 (AID 997)
In short: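 Rice alpha-glucosidase (4 nM final) with 400 uM 4-methylumbelliferyl-alpha-D-glucopyranoside in citrate buffer pH 5.0, 20 min at room temperature, stopped at pH 10; fluorescence 365/440 nm, compounds 0.7 nM–77 uM, AC50 from Hill fits.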

[22] = qHTS Assay for Identification of Small Molecule Antagonists for NFkB Signaling Pathway (AID 895; active = well fitted inhibition curve with a large enough effect in the signal ratio, with a control signal flat, not every such curve was filed as active; the % refers to the signal ratio; also: potency is read from the fitted curve at half-maximal effect)
In short: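 ME-180 NFkB-bla cells (beta-lactamase under NFkB response element), plated overnight, treated with compound then 10 pM TNF alpha (about EC50) for 5 hrs at 37 C. LiveBLAzer FRET read at 460/530 nm emission, 405 nm excitation.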

[23] = Confirmation and Secondary Assay for Modulators of Hemoglobin Beta Chain Splicing at IVS2 654 locus (AID 910);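 also: HeLa cells stably carrying EGFP split by mutant beta-globin IVS2-654 intron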
In short: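 HeLa cells stably expressing EGFP interrupted by β-globin IVS2-654 intron, seeded overnight in Opti-MEM/2% FCS, then treated 2 days at 37 °C. Restored splicing read as total peak GFP intensity per well by laser scanning cytometry (488 nm excitation, 500–520 nm emission); 500 nM antisense PNA as control.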

[24] = Confirmation and Secondary Assay for Modulators of Hemoglobin Beta Chain Splicing at IVS2 705 locus (AID 930);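 also: HeLa cells stably expressing the EGFP-705 splicing reporter; GFP fluorescence per well restored by corrected splicing of the IVS2-705 intron in EGFP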
In short: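 Stable HeLa line with EGFP disrupted by mutant beta-globin intron 2 (705). Overnight attachment, then 2 days of compound at 37C, 5% CO2. Signal: peak GFP intensity summed over objects 5-250 µm.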

[25] = target: Rap guanine nucleotide exchange factor 3 (Homo sapiens) (UniProt O95398); test: Confirmatory qHTS for agonist of cAMP-regulated guanine nucleotide exchange factor 3 (EPAC1) (AID 1645881);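 also: EPAC1 catalysed release of BODIPY-GDP from Rap1B seen as fluorescence loss; nearly all actives have a fitted effect of over 75% in size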
[26] = target: Rap guanine nucleotide exchange factor 4 (Homo sapiens) (UniProt Q8WZA2); test: Confirmatory qHTS for agonist of cAMP-regulated guanine nucleotide exchange factor 4 (EPAC2) (AID 1645884);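 also: nucleotide exchange releases bodipy-GDP from Rap1 and this lowers its fluorescence; nearly all actives have a fitted effect of over 65% in size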
Rap guanine nucleotide exchange factor 4 (Homo sapiens), sequence (Q8WZA2 whole entry, looked up): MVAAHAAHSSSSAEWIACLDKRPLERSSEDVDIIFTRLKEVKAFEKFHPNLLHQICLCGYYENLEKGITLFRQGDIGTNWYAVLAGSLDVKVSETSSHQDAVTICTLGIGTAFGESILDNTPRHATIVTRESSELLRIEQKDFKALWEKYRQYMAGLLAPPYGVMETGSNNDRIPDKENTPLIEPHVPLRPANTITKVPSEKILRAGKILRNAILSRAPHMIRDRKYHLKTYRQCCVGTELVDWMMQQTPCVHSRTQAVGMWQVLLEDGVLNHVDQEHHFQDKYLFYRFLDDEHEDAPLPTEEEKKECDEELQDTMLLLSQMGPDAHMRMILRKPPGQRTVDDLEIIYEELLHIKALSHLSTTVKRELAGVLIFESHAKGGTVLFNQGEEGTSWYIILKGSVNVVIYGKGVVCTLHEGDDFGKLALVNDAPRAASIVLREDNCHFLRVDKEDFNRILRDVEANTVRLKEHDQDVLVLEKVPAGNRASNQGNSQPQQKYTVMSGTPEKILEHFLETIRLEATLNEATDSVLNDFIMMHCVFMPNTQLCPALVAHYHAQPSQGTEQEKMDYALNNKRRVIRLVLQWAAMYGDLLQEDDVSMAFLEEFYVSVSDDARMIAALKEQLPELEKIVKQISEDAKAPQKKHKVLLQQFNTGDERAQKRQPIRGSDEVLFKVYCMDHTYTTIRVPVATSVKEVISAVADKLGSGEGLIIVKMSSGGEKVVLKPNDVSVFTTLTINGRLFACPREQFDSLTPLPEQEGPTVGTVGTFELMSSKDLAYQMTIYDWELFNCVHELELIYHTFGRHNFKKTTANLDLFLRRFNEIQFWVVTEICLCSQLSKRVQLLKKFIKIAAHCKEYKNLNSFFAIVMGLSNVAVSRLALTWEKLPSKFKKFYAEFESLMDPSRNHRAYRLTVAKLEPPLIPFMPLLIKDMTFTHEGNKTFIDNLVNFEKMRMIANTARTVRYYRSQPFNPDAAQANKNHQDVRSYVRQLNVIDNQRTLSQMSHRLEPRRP

[27] = target: Rap guanine nucleotide exchange factor 4 (Homo sapiens) (UniProt Q8WZA2); test: Confirmatory qHTS for antagonist of cAMP-regulated guanine nucleotide exchange factor 4 (EPAC2) (AID 1645885); also: potency is read from the fitted curve at half-maximal effect; nearly all actives have a fitted effect of over 25% in size

## C[C@@]1(C(=O)O)NCCc2cc(O)c(O)cc21
[1]
  Potency: inactive
[2]
  Potency: > 46 µM
[3]
  Potency: > 46 µM
[4]
  Potency: inactive
[5]
  Potency: inactive
[6]
  Potency: 56.2 µM (active)
[7]
  Potency: inactive
[8]
  Potency: 11.9 µM (active)

## COc1cc2nc(N3CCN(C(=O)[C@H]4CCCO4)CC3)nc(N)c2cc1OC
[9]
  activity change, negative = inhibition: 14.3%
[1]
  Potency: inactive
[10]
  activity change, negative = inhibition: -4.26%
[11]
  activity, negative = inhibition: 7.77%
[2]
  Potency: > 46 µM
[3]
  Potency: > 46 µM
[12]
  Potency: inactive
[4]
  Potency: inactive
[13]
  outcome: inactive
[14]
  Potency: inactive
[15]
  Potency: inactive
[16]
  Potency: inactive
[17]
  Potency: inactive
[18]
  Potency: inactive
[19]
  Potency: inactive
[20]
  outcome: inactive
[21]
  outcome: inactive
[7]
  Potency: inactive
[8]
  Potency: 26.7 µM (active)

## COCCOC(=O)C1=C(C)NC(C)=C(C(=O)OC(C)C)[C@@H]1c1cccc([N+](=O)[O-])c1
[9]
  activity change, negative = inhibition: -20.1%
[10]
  activity change, negative = inhibition: -10.3%
[2]
  Potency: > 46 µM
[3]
  Potency: > 46 µM
[4]
  Potency: inactive
[13]
  outcome: inactive
[22]
  Potency: 7.08 µM (active)
[23]
  outcome: inactive
[24]
  outcome: inactive
[18]
  Potency: inactive
[19]
  Potency: inactive
[20]
  outcome: inactive
[21]
  outcome: inactive
[7]
  Potency: inactive
[8]
  Potency: inactive
[25]
  outcome: inactive
[26]
  outcome: inactive

## C/C=C\C[C@@H](C)[C@@H](O)[C@H]1C(=O)N[C@@H](CC)C(=O)N(C)CC(=O)N(C)[C@@H](CC(C)C)C(=O)N[C@@H](C(C)C)C(=O)N(C)[C@@H](CC(C)C)C(=O)N[C@@H](C)C(=O)N[C@H](C)C(=O)N(C)[C@@H](CC(C)C)C(=O)N(C)[C@@H](CC(C)C)C(=O)N(C)[C@@H](C(C)C)C(=O)N1C
[12]
  Potency: inactive
[8]
  Potency: inactive
[27]
  Potency: 24.8 µM (active)
